Laboratory results reported in PubChem BioAssay (Tox21).
Several values for one entry are separate records, joined by “and”; a condition that tells them apart may be missing. Equal values may be shown once. A number with no mark means an inactive call. Records with an inconclusive call do not appear. Where a call stands in place of a potency, no number is given. Activity calls are given as the source filed them. The call rests on the fitted dose curve.

Columns and labels:
[1] = target: Acetylcholinesterase (Homo sapiens) (UniProt P22303); assay: Acetylcholinesterase (AChE) small molecule antagonists: colormetric cell-based qHTS assay (AID 1347395); further: nearly all actives have a fitted effect of over 30% in size; further: potency means the concentration at half of the fitted maximal effect
Acetylcholinesterase (Homo sapiens), sequence (P22303 whole entry, looked up): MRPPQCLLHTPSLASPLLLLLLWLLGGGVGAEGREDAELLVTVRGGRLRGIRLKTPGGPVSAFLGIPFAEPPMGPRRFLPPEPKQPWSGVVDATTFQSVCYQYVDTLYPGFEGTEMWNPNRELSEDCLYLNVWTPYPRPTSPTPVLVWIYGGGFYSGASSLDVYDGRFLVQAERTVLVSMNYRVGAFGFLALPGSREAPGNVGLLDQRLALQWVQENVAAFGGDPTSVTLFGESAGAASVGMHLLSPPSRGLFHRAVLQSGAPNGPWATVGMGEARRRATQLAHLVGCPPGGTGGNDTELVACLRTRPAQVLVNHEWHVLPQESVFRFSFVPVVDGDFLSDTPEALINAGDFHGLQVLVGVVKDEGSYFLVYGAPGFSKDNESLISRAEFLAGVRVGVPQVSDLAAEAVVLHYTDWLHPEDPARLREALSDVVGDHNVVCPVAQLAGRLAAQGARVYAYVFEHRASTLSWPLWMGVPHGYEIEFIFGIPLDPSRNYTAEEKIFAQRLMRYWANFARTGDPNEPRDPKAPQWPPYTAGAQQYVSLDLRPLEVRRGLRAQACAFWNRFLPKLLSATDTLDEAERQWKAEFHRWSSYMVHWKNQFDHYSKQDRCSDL
In short: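 Cells (SH-SY5Y, 2,000 per well) are seeded and left overnight at 37 C. Compound is added for 30 min, then DTNB and acetylthiocholine for a further 90 min at 37 C before absorbance-based thiocholine detection.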

[2] = target: Acetylcholinesterase (Homo sapiens) (UniProt P22303); assay: Acetylcholinesterase (AChE) small molecule antagonists: enzyme-based qHTS assay (AID 1347397); settings: Potency: AChE enzyme activity inhibition; outcome: AChE enzyme activity inhibition; further: nearly all actives have a fitted effect of over 55% in size; further: potency means the concentration at half of the fitted maximal effect
In short: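 Colorimetric DTNB readout of acetylthiocholine hydrolysis, 10 min at room temperature, after 30 min room-temperature exposure of 50 mU/mL recombinant human enzyme to compound; DMSO vehicle control.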

[3] = target: Acetylcholinesterase (Homo sapiens) (UniProt P22303); assay: Acetylcholinesterase (AChE) small molecule antagonists: fluorescence cell-based qHTS assay (AID 1347398); settings: Potency: AChE activity; outcome: AChE activity; further: nearly all actives have a fitted effect of over 50% in size; further: potency means the concentration at half of the fitted maximal effect
In short: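 Cellular AChE activity read as thiocholine from acetylthiocholine hydrolysis, detected by Thiolite Green fluorescence at 490/520 nm after 40 min at room temperature. Compounds were pre-incubated 30 min at 37 C on adherent SH-SY5Y cells.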

[4] = target: Acetylcholinesterase (Homo sapiens) (UniProt P22303); assay: Acetylcholinesterase (AChE) small molecule antagonists: enzyme-based qHTS assay with human liver microsomes (AID 1347399); settings: Potency: qHTS inhibition; outcome: qHTS inhibition; further: nearly all actives have a fitted effect of over 60% in size
In short: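 Recombinant human AChE (50 mU/mL in the enzyme mix) and human liver microsomes (0.25 mg/mL final) were preincubated with compound and NADPH (0.25 mg/mL final) for 30 min at 37 C. Acetylthiocholine/DTNB was then added; thiocholine was read colorimetrically after 10 min at room temperature.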

C=C1CC[C@H](O)C/C1=C\C=C1/CCC[C@]2(C)[C@@H]([C@H](C)CCCC(C)C)CC[C@@H]12
Potency [1]: inactive
Potency [2]: inactive
Potency [3]: inactive
Potency [4]: inactive

Nc1nc2c(ncn2COCCO)c(=O)[nH]1
Potency [1]: inactive
Potency [2]: inactive
Potency [3]: inactive
Potency [4]: inactive

CN(C)c1ccc(N=NS(=O)(=O)O)cc1
Potency [1]: inactive
Potency [2]: inactive
Potency [3]: inactive
Potency [4]: inactive

COc1ccc(OC)c(NC(=O)CC(C)=O)c1
Potency [1]: inactive
Potency [2]: inactive
Potency [3]: inactive
Potency [4]: inactive

O=C(CCCCCCCCc1cccnc1)N1CCC(C=C(c2ccccc2)c2ccccc2)CC1
Potency [1]: inactive
Potency [2]: inactive
Potency [3]: inactive
Potency [4]: inactive

CCNc1cccc(C)c1
Potency [1]: inactive
Potency [2]: inactive
Potency [3]: inactive
Potency [4]: inactive

CC1=NC(C)OC1C (stereo not given)
Potency [1]: inactive
Potency [2]: inactive
Potency [3]: inactive
Potency [4]: inactive

CCCCC(CC)COCCCN (stereo not given)
Potency [1]: inactive
Potency [2]: inactive
Potency [3]: inactive
Potency [4]: inactive

CC(C)(Oc1ccc(CCNC(=O)c2ccc(Cl)cc2)cc1)C(=O)O
Potency [1]: inactive
Potency [2]: inactive
Potency [3]: inactive
Potency [4]: inactive

CN1CCC(OC(c2ccccc2)c2ccccc2)CC1
Potency [1]: inactive
Potency [2]: inactive
Potency [3]: inactive
Potency [4]: inactive

c1ccc2c(c1)-c1cccc3c1c-2cc1ccccc13
Potency [1]: inactive
Potency [2]: inactive
Potency [3]: inactive
Potency [4]: inactive

O=C1OC(O)C(C(Cl)Cl)=C1Cl (stereo not given)
Potency [1]: inactive
Potency [2]: inactive
Potency [3]: inactive
Potency [4]: inactive

Nc1ccc(S(=O)(=O)c2ccc(N)cc2)cc1
Potency [1]: inactive
Potency [2]: inactive
Potency [3]: inactive
Potency [4]: inactive

CC(=O)CC(C)(C)C1CCCCC1
Potency [1]: inactive
Potency [2]: inactive
Potency [3]: inactive
Potency [4]: inactive

COc1ccc([N+](=O)[O-])cc1N
Potency [1]: inactive
Potency [2]: inactive
Potency [3]: inactive
Potency [4]: inactive

Nc1nc2c(ncn2CCC(CO)CO)c(=O)[nH]1
Potency [1]: inactive
Potency [2]: inactive
Potency [3]: inactive
Potency [4]: inactive

CN(C)CCN(Cc1ccsc1)c1ccccn1
Potency [1]: inactive
Potency [2]: inactive
Potency [3]: inactive
Potency [4]: inactive

O=S1(=O)CCCO1
Potency [1]: inactive
Potency [2]: inactive
Potency [3]: inactive
Potency [4]: inactive

CN1N=C(C(N)=O)CCC1=O
Potency [1]: inactive
Potency [2]: inactive
Potency [3]: inactive
Potency [4]: inactive

COc1ccccc1OCC(O)COC(N)=O (stereo not given)
Potency [1]: inactive
Potency [2]: inactive
Potency [3]: inactive
Potency [4]: inactive

S=C([S-])NCCNC(=S)[S-].S=C([S-])NCCNC(=S)[S-].[Mn+2].[Zn+2]
Potency [1]: 30.9 µM (active)
Potency [2]: inactive
Potency [3]: 30.9 µM (active)
Potency [4]: inactive

N#Cc1ccccc1C#N
Potency [1]: inactive
Potency [2]: inactive
Potency [3]: inactive
Potency [4]: inactive

CC(=O)Oc1ccc(C2(c3ccc(OC(C)=O)cc3)Oc3ccccc3NC2=O)cc1
Potency [1]: inactive
Potency [2]: inactive
Potency [3]: inactive
Potency [4]: inactive

O=c1[nH]c(=O)n([C@H]2C[C@H](O)[C@@H](CO)O2)cc1C(F)(F)F
Potency [1]: inactive
Potency [2]: inactive
Potency [3]: inactive
Potency [4]: inactive

CC(=O)O[C@]1(C(C)=O)CC[C@H]2[C@@H]3C=C(Cl)C4=CC(=O)CC[C@]4(C)[C@H]3CC[C@@]21C
Potency [1]: inactive
Potency [2]: inactive
Potency [3]: inactive
Potency [4]: inactive

CC(C)CC(C)O (stereo not given)
Potency [1]: inactive
Potency [2]: inactive
Potency [3]: inactive
Potency [4]: inactive

Cc1ccc2oc(=O)ccc2c1
Potency [1]: inactive
Potency [2]: inactive
Potency [3]: inactive
Potency [4]: inactive

Oc1c(Cl)cc(Cl)cc1Sc1cc(Cl)cc(Cl)c1O
Potency [1]: inactive
Potency [2]: 40 µM (active) and 72.2 µM (active) and 56.4 µM (active)
Potency [3]: inactive
Potency [4]: inactive

CC(C)=CCC[C@](C)(O)[C@@H]1CC=C(C)CC1
Potency [1]: inactive
Potency [2]: inactive
Potency [3]: inactive
Potency [4]: inactive

CO/N=C(/C(=O)N[C@@H]1C(=O)N2C(C(=O)O)=C(COC(N)=O)CS[C@H]12)c1ccco1
Potency [1]: inactive
Potency [2]: inactive
Potency [3]: inactive
Potency [4]: inactive

CCOB(OCC)OCC
Potency [1]: inactive
Potency [2]: inactive
Potency [3]: inactive
Potency [4]: inactive

Nc1cc(S(=O)(=O)O)cc2cc(S(=O)(=O)O)cc(O)c12
Potency [1]: inactive
Potency [2]: inactive
Potency [3]: inactive
Potency [4]: inactive

CC(CO)(CO)CO
Potency [1]: inactive
Potency [2]: inactive
Potency [3]: inactive
Potency [4]: inactive

CCCCOC(=O)c1ccc(N)cc1
Potency [1]: inactive
Potency [2]: inactive
Potency [3]: inactive
Potency [4]: inactive

C=C(C)C(=O)OCCCCCCCCCC
Potency [1]: inactive
Potency [2]: inactive
Potency [3]: inactive
Potency [4]: inactive

O=c1[nH]cccc1O
Potency [1]: inactive
Potency [2]: inactive
Potency [3]: inactive
Potency [4]: inactive

C[C@@H]1CC[C@@]2(OC1)O[C@H]1C[C@H]3[C@@H]4CC[C@H]5C[C@@H](O)CC[C@]5(C)[C@H]4CC(=O)[C@]3(C)[C@H]1[C@@H]2C
activity, negative = inhibition [1]: -3.52% [at 10.5 µM]
activity change, negative = inhibition [2]: -1.66% [at 10.5 µM]
activity change, negative = inhibition [3]: -1.2% [at 10.5 µM]
activity change, negative = inhibition [4]: -3.36% [at 10.5 µM]

CC(C)Cn1cnc2c1c(=O)n(C)c(=O)n2C
Potency [1]: inactive
Potency [2]: inactive
Potency [3]: inactive
Potency [4]: inactive

CCCCCCCOC(=O)CCC
Potency [1]: inactive
Potency [2]: inactive
Potency [3]: inactive
Potency [4]: inactive

S=C1NC=NC2N=CNC12 (stereo not given)
Potency [1]: inactive
Potency [2]: inactive
Potency [3]: inactive
Potency [4]: inactive

COC(=O)C1CCC(C(=O)OC)CC1 (stereo not given)
Potency [1]: inactive
Potency [2]: inactive
Potency [3]: inactive
Potency [4]: inactive

Cc1ccncc1
Potency [1]: inactive
Potency [2]: inactive
Potency [3]: inactive
Potency [4]: inactive

COC(=O)c1ccc([N+](=O)[O-])cc1
Potency [1]: inactive
Potency [2]: inactive
Potency [3]: inactive
Potency [4]: inactive

O=S(=O)(Cl)c1c(Cl)cccc1Cl
Potency [1]: inactive
Potency [2]: inactive
Potency [3]: inactive
Potency [4]: inactive

Oc1ccc(C(c2ccc(O)cc2)C(Cl)(Cl)Cl)cc1
Potency [1]: inactive
Potency [2]: inactive
Potency [3]: inactive
Potency [4]: inactive

CCCCCCC(=O)c1ccccc1
Potency [1]: inactive
Potency [2]: inactive
Potency [3]: inactive
Potency [4]: inactive

CCC/C=C/C=O
Potency [1]: inactive
Potency [2]: inactive
Potency [3]: inactive
Potency [4]: inactive

Cn1c(=O)c2[nH]c(Br)nc2n(C)c1=O
Potency [1]: inactive
Potency [2]: inactive
Potency [3]: inactive
Potency [4]: inactive

CCCCCCCCCCCCCCCCCCOCC(O)CO (stereo not given)
Potency [1]: inactive
Potency [2]: inactive
Potency [3]: inactive
Potency [4]: inactive

CCCCCCCCC(=O)OCC
Potency [1]: inactive
Potency [2]: inactive
Potency [3]: inactive
Potency [4]: inactive

Cc1c(C(C)C)c(=O)n(-c2ccccc2)n1C
Potency [1]: inactive
Potency [2]: inactive
Potency [3]: inactive
Potency [4]: inactive

CC(C)c1ccc2cc(C(C)C)ccc2c1
Potency [1]: inactive
Potency [2]: inactive
Potency [3]: inactive
Potency [4]: inactive

CCCCOCCOCCO
Potency [1]: inactive
Potency [2]: inactive
Potency [3]: inactive
Potency [4]: inactive

C=C(C)C(=O)O
Potency [1]: inactive
Potency [2]: inactive
Potency [3]: inactive
Potency [4]: inactive

COc1cccc(CCc2ccccc2OCC(CN(C)C)OC(=O)CCC(=O)O)c1 (stereo not given)
Potency [1]: inactive
Potency [2]: inactive
Potency [3]: inactive
Potency [4]: inactive

OCC(CO)(CBr)CBr
Potency [1]: inactive
Potency [2]: inactive
Potency [3]: inactive
Potency [4]: inactive

C#CCN(C)Cc1ccccc1
Potency [1]: inactive
Potency [2]: inactive
Potency [3]: inactive
Potency [4]: inactive

CCc1ccc(C)cc1
Potency [1]: inactive
Potency [2]: inactive
Potency [3]: inactive
Potency [4]: inactive

O=C(O)c1cc(=O)c2c(OCC(O)COc3cccc4oc(C(=O)O)cc(=O)c34)cccc2o1
Potency [1]: inactive
Potency [2]: inactive
Potency [3]: inactive
Potency [4]: inactive

CN1CCN(C)CC1
Potency [1]: inactive
Potency [2]: inactive
Potency [3]: inactive
Potency [4]: inactive
